Source: PubChem (National Center for Advancing Translational Sciences (NCATS))
IMPase inh: cell-permeable inhibitors of inositol monophosphatase (IMPase) | P97697 | inhibition (IP1 accumulation), % at 46.1 µM | AID 901 | CHO-M1 cells, IP1 accumulation, HTRF TR-FRET ratio | 120,000 tested, under 10 active; active = well fitted curve in the direction sought with a large enough effect in the signal ratio, not every such curve was filed as active; inconclusive = small, poorly fitted or top-dose-only effect, or a change in a side signal; inactive = no such curve, though single readings can be large or run the other way; the % refers to the signal ratio;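 note: cells stimulated with carbachol in lithium chloride buffer; higher means more IMPase inhibition seen as more IP1 and lower FRET ratio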
Target sequence (P97697 whole entry, looked up): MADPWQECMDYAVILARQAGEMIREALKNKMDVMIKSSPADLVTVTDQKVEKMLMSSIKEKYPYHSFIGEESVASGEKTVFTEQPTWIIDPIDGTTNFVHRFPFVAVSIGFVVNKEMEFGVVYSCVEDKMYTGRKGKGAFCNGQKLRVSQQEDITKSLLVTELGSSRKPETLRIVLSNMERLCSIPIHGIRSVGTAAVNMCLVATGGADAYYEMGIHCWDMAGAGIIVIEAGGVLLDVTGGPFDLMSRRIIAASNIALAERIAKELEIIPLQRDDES
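Elevated IP1 in lysates lowers TR-FRET signal (665/620 ratio and 620 channel reported). Cells were CHO-M1, given carbachol (50 uM as added) plus 50mM LiCl, pH 7.4, 30 min, 37C; compounds titrated up to 46 uM; AC50 by Hill equation.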
PNC assembly inh: perinucleolar compartment assembly inhibition; PC3M PTB-GFP, PNC prevalence imaging, 16 h; active compounds read low; activity change (PNC), negative = inhibition, % at 10 µM; 3.1% of 140,000 active;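 active = readout at or below -70, meaning at least 70% loss of cells showing the perinucleolar compartment, a nuclear body marking cancer cells; inconclusive = readout between -30 and a set limit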
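Compounds are pinned in duplicate onto adhered PC3M cells stably expressing GFP-tagged PTB and incubated 16 h at 37 C. Cells are then fixed, nuclei stained with Hoechst, and PNC-positive cells counted.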
12-hLO inh: 12-hLO (ALOX12) enzyme inhibition; P18054; purified 12-hLO, xylenol orange hydroperoxide absorbance; Potency, µM (top dose mostly 57.1 µM), usual class: inhibitors; 0.12% of 150,000 active; note: nearly all actives have a fitted effect of over 55% in size
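Purified human 12hLO (150 nM), preincubated 15 min with compound, then 40 uM arachidonic acid for 30 min, room temperature, Hepes pH 7.0 with 0.01% Triton X-100. Hydroperoxide detected by ferrous iron/xylenol orange; 573/405 nm absorbance ratio gives reaction progress.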
IMPase Li cell: IMPase inhibition in cells with lithium potentiation. CHO-M1 cells, IP1 TR-FRET (IP-One), carbachol + lithium. Potency, µM (doses to about 59.4 µM), usual class: inhibitors. 0.35% of 210,000 active. AID 1457;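 note: IP1 builds up when IMPase is blocked and the TR-FRET signal falls; nearly all actives have a fitted effect of over 50% in size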
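CHO cells stably expressing M1 receptor (2000/well) were cultured 16–30 h, then exposed to compounds with a small lithium addition for 30 min at 37C. IP1 was measured by TR-FRET competition; AC50 from Hill fits.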
15-hLO-2 inh: 15-hLO-2 (ALOX15B) enzyme inhibition. purified 15hLO-2, xylenol orange hydroperoxide absorbance. O15296. Potency, µM (titrated, usually from 57.1 µM), hits mostly inhibitors. AID 881. 0.56% of 110,000 active; note: nearly all actives have a fitted effect of over 60% in size
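Screening format was qHTS against 50 nM purified 15hLO-2 in Hepes pH 7.5 with detergent. Activity follows hydroperoxide formation from 45 uM arachidonic acid, measured as 573:405 nm absorbance ratio of the ferric-xylenol orange complex.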
HPGD inh: HPGD (human) dehydrogenase inhibition; P15428; purified HPGD, NADH fluorescence kinetic, PGE2 substrate; Potency, µM, usual class: inhibitors; 4.3% of 150,000 active; active = well fitted inhibition curve with a large enough effect, not every such curve was filed as active; inconclusive = small, poorly fitted or top-dose-only effect, or another doubt; inactive = no such curve, though single readings can be large or run the other way
Target sequence (P15428 whole entry, looked up): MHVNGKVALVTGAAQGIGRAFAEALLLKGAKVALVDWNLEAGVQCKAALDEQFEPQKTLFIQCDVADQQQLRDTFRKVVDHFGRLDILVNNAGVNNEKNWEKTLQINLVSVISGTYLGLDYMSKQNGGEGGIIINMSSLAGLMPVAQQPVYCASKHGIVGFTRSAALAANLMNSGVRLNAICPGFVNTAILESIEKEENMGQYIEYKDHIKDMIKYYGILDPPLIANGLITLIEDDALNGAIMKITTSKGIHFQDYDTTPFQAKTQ
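20 nM HPGD preincubated 15 min at room temperature with compound in 50 mM Tris-HCl pH 8, 0.01% Tween 20. Started with 1 mM NAD+ and 30 uM prostaglandin E2; NADH fluorescence (360/450 nm) read 5 times over 30-s intervals, last minus first.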
Numbers stand for hits; - = inactive; ? = inconclusive; . = no result given; [ ] = another dose, or the depositor's remark. An excerpt weighted towards active compounds, which were near 5.3% of everything screened. Unless noted, calls come from the whole dose curve; as a rule, active = well fitted curve in the direction sought with a large enough effect; inconclusive = small, poorly fitted or top-dose-only effect, or another doubt; inactive = no such curve, though single readings can be large; an effect the other way counts as inactive or inconclusive.

SMILES	IMPase inh	PNC assembly inh	12-hLO inh	IMPase Li cell	15-hLO-2 inh	HPGD inh
Cc1cc(C)c[n+](C(C)C(=O)c2ccc(-c3ccccc3)cc2)c1 (stereo not drawn)	-	-	-	-	.	-
O=C1CCCC2=C1C1(CCCCC1)N=C(Nc1nc3ccccc3s1)N2	-	-	-	-	-	?
COc1cc(OC)cc(C(=O)Nc2cc3c(cc2N2CCOCC2)n(C)c(=O)n3C)c1	-	.	.	.	.	.
CCOc1ccc(NC(=O)c2c(NC(=O)c3cccs3)sc3c2CCC(C(C)(C)C)C3)cc1 (stereo not drawn)	-	.	.	.	.	.
COC(=O)/C=C1\OC(c2ccccc2)=CC1=O	.	-	-	-	.	20µM
O=C(CSc1n[nH]c(-c2ccccc2)n1)NC(=O)NCc1ccco1	-	-	-	-	-	14.1µM
Cc1cc2c(cc(C(=O)NCCCN3CCOCC3)n2Cc2ccc(Cl)cc2)o1	-	?	-	-	-	12.6µM
CC(C)Cc1nnc(NC(=O)CCC(=O)N2CCN(c3ccccn3)CC2)s1	-	-	-	-	-	-
O=C(NCc1cccs1)c1ccccc1F	-	-	-	-	.	20µM
CCN(CC)C(NC(=O)Cc1ccccc1)C(Cl)(Cl)Cl (stereo not drawn)	-	-	-	-	-	14.1µM
O=C(NCC1CCCO1)c1nn2c(c1Cl)NC(c1ccc(F)cc1)CC2C(F)(F)F (stereo not drawn)	-	-	-	-	-	-
COc1ccccc1-n1cnc2cc(NCc3cccs3)ccc21	-	-81	-	-	-	?
Cc1cc(C2N=C(N)Nc3nc4ccccc4n32)c(C)n1-c1ccccc1Cl (stereo not drawn)	-	-99.1	-	-	-	-
Oc1cc2c(cc1O)C1c3ccc(O)c(O)c3OCC1(O)C2 (stereo not drawn)	.	.	-	-	?	1.1µM
OC(Cc1cccnc1)(Cc1cccnc1)c1cc2ccccc2[nH]1	.	?	-	-	.	-
CC1CCCN(C(=O)C2CCN(S(=O)(=O)c3cccc4cccnc34)CC2)C1 (stereo not drawn)	-	-	-	-	-	14µM
C=CCn1c(N)c(C(=O)NCC2CCCO2)sc1=S (stereo not drawn)	-	-	-	-	-	-
Cc1cccn2c(=O)c(/C=C(\C#N)C(=O)NCc3ccco3)c(N3CCCCC3)nc12	-	-	-	-	.	31.6µM
COC(=O)c1ccc(CSc2nc3ccc(S(=O)(=O)N4CCOCC4)cc3[nH]2)cc1	-	?	-	-	.	28µM
O=C1CCC=C1C(O)c1ccc(Cl)cc1 (stereo not drawn)	.	.	.	-	.	-
Cc1ccc(S(=O)(=O)NCC(=O)OCC(=O)c2ccc(Br)s2)cc1	?	-	-	10µM	-	-
Cc1n[nH]c(=O)n1-c1cccc(C(F)(F)F)c1	-	-	-	-	.	-
O=C(O)CC(Cc1ccc(Cl)cc1)C(=O)NCc1ccccc1 (stereo not drawn)	-	?	-	-	.	-
Cc1ccc(S(=O)(=O)N/N=C/c2cccc([N+](=O)[O-])c2)cc1	-	?	-	-	.	-
O=C1NCCN1C(=O)N(c1ccccc1)c1ccccc1	-	-124.4	-	-	-	-
SMILES	IMPase inh	PNC assembly inh	12-hLO inh	IMPase Li cell	15-hLO-2 inh	HPGD inh
CC(=O)NC(CC(=O)NC1CCCCCC1)c1ccccc1 (stereo not drawn)	.	?	-	-	.	-
CCOC(=O)C1CCN(CC(O)COc2ccc(C(C)(C)C)cc2)CC1 (stereo not drawn)	-	-	-	-	-	-
O=C(Cn1[nH]c(=O)c2ccccc2c1=O)Nc1ccc(-c2nnc3n2CCCCC3)cc1	-	-	-	-	-	3.55µM
O=C(c1cncs1)N1CCCC(CNS(=O)(=O)c2cccs2)C1 (stereo not drawn)	.	.	.	-	.	.
COc1ccccc1OCC(=O)NNC(=O)C(=O)N1CCCC1	-	-	-	-	.	-
O=C(CSc1nc2ccccc2s1)NC(=O)NCc1ccco1	-	-	-	?	-	25.1µM
CCCCCC(CC(=O)O)C(=O)O (stereo not drawn)	.	.	-	-	-	-
COCCNC(=O)c1ccccc1NC(=O)c1ccccc1N(C)S(C)(=O)=O	.	-111	-	-	.	-
CCOCCCNC(=O)C(NC(=O)c1ccccc1O)c1ccc(Cl)cc1 (stereo not drawn)	.	.	.	-	.	.
CCC(=O)N1CCc2cc(S(=O)(=O)NCCN3CCC(C)CC3)ccc21	-	-	-	-	-	-
O=C(CSc1nnc(Cc2ccccc2)o1)NCc1ccc2c(c1)OCO2	.	.	.	-	.	.
O=C(NCc1ccc(Cl)cc1)c1ccccc1Oc1ccccc1	-	-	-	-	-	10µM
COC(=O)c1cc(CNC(=O)c2cccc(Cl)c2Cl)ccc1OC	.	-	-	-	.	?
CCN(CC)S(=O)(=O)c1ccc(F)c(C(=O)NCCCN2CCOCC2)c1	-	-116.6	-	-	-	-
CC(=O)c1ccc(NC(=S)Nc2cccc(S(=O)(=O)Nc3c(C)n(C)n(-c4ccccc4)c3=O)c2)cc1	.	.	.	-	.	.
O=C(c1cccc(F)c1)N1CCC[C@@]2(CCN(c3ccccc3)C2)C1	.	.	?	-	?	7.94µM
c1ccc(Cn2nnc(-c3ccccc3)n2)cc1	-	-100.0	-	-	.	-
CCOC(=O)c1c(C)n(C)c2ccc(OC)c(NC(=O)c3cccs3)c12	-	?	-	-	-	-
CCOc1cc(C(=O)NC(C)C2CCCO2)cc(OCC)c1OCC (stereo not drawn)	.	.	.	-	.	.
CC(C)NC(NC(=O)Cc1ccccc1)C(Cl)(Cl)Cl (stereo not drawn)	-	-	-	-	-	?
CC(=O)c1ccc(N2CCN(C(=O)c3ccc(NC(=O)C4CCCO4)cc3)CC2)cc1 (stereo not drawn)	-	-	-	-	-	25µM
O=c1[nH]c2[nH]c(=S)[nH]c(=S)c2[nH]1	.	.	-[11.4 µM]	-	-[11.4 µM]	3.55µM
O=C(O)c1ccc(C(=O)Nc2cccc(NC(=O)C3CCCO3)c2)cc1 (stereo not drawn)	-	-	-	-	-	22.4µM
C=CC1=C2C=C(C3CC3)N(CCOC)C=C2C(=O)C(C)(OC(=O)c2ccco2)C1=O (stereo not drawn)	.	.	-[11.4 µM]	-	.	-
CC(C)c1ccc(C2C3=C(COC3=O)Nc3cc4c(cc32)OCO4)cc1 (stereo not drawn)	.	.	.	-	.	.
SMILES	IMPase inh	PNC assembly inh	12-hLO inh	IMPase Li cell	15-hLO-2 inh	HPGD inh
O=C(Nc1c(-c2ccccc2)nc2ccccn12)c1ccco1	-	-82.3	-	-	-	-
O=C(O)c1cc(S(=O)(=O)Nc2ccc(O)cc2)ccc1Cl	.	.	-	.	.	-
CCOC(=O)C(C(=O)OCC)c1cc(Br)c2noc3c2c1C(=O)c1ccccc1-3	-	-83	-	-	?	?
O=C(Nc1nnc(CCS(=O)(=O)c2ccc3ccccc3c2)s1)c1cccs1	.	-	-	11.2µM	.	-
CNC(=S)Nc1cc(C(F)(F)F)ccc1Cl	.	-86	-	-	.	-
C/C(C[n+]1ccccc1)=N\N=C(N)N	.	.	-[11.4 µM]	-	-[11.4 µM]	-
O=C(Nc1ccc2c(c1)OCCO2)c1ccc(NC(=O)C2CCCO2)cc1 (stereo not drawn)	-	?	-	-	-	-
COCCN1CC(O)=C(c2nc3ccccc3c(=O)[nH]2)C1=N	-	-100	-	-	.	?
